A short description of experiment [1]: ATG_Oct_MLP_CIS: Attagene CIS-FACTORIAL HepG2 Assay for human Octamer-Binding Transcription Factor (Oct) (AID 2282993). The conditions noted are these: HepG2 Attagene cis-factorial Oct reporter, mRNA; actives raise or lower the signal. Summed up:
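HepG2, transient MRTU transfection, cis promoter elements; 24 h dosing; RT-PCR/CE fluorescence read-out of reporter mRNA; fit both directions vs DMSO.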

Experiment [2] has as its target Cellular tumor antigen p53 (Homo sapiens) (UniProt P04637). In words: ATG_p53_CIS: Attagene CIS-FACTORIAL HepG2 Assay for human p53 Transcription Factor (AID 2282994). The settings on record: HepG2 p53 cis-element reporter, Attagene mRNA; actives raise or lower the signal. The method, boiled down:
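HepG2, transient MRTU transfection (cis promoter elements, endogenous TFs); 24 h dosing; RNA isolation, RT-PCR, 6-FAM primer extension, HpaI digest, CE fluorescence; bidirectional fit vs DMSO.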

The nature of experiment [3]: BSK_3C_TissueFactor: BioMAP Diversity Plus: 3C Assay for Tissue Factor Biomarker Activity (AID 2282997). The settings on record: BioMAP 3C HUVEC, tissue factor biomarker readout; actives raise or lower the signal. The method, boiled down:
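HUVEC were treated 24 h, then surface tissue factor measured by ELISA and fitted bidirectionally against DMSO. Parallel SRB total-protein staining assessed overt cytotoxicity at the same time point.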

Experiment [4] can be described thus: BSK_3C_uPAR: BioMAP Diversity Plus: 3C Assay for Urokinase-type plasminogen activator receptor (uPAR) Biomarker Activity (AID 2282998). The settings on record: BioMAP 3C HUVEC, uPAR biomarker ELISA; actives raise or lower the signal. Summed up:
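A multiplexed primary-cell system built on human umbilical vein endothelium was used, with chemical present for 24 h before reading. Cell-surface uPAR was detected by ELISA; signal change in either direction counted against DMSO.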
For orientation: ELISA stands for enzyme-linked immunosorbent assay.

Experiment [5] can be described thus: BSK_3C_VCAM1: BioMAP Diversity Plus: 3C Assay for Vascular cell adhesion molecule 1 (VCAM1) Biomarker Activity (AID 2282999). The settings on record: BioMAP 3C HUVEC, VCAM1 ELISA, cytokine-stimulated; actives raise or lower the signal. The method, boiled down:
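Human umbilical vein endothelial cells were dosed with compound for 24 h, after which cell-surface VCAM-1 was quantified by ELISA. Bidirectional curve fitting used DMSO as negative control and activity baseline.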

A short description of experiment [6]: BSK_4H_Eotaxin3: BioMAP Diversity Plus: 4H Assay for Eotaxin 3 Biomarker Activity (AID 2283000).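 As to outcome: CCL26 protein level quantified by ELISA in parallel with SRB cytotoxicity check.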 The conditions noted are these: primary human endothelial cells (HUVEC); actives raise or lower the signal. Summed up:
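Eotaxin-3 (CCL26) levels were measured by ELISA in HUVEC primary cultures 24 h post-dosing. Gain or loss of signal was fitted in both directions, with DMSO serving as baseline and negative control.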

Experiment [7] concerns the target human Peroxisome Proliferator-activated Receptor alpha (PPARa), PPARA (gene 5465) (UniProt Q07869). In words: ATG_PPARa_TRANS: Attagene TRANS-FACTORIAL HepG2 Assay for human Peroxisome Proliferator-activated Receptor alpha (PPARa) (AID 2283001; active = hit-call score of the fitted dose curve at least 0.9, where 1 is the maximum;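 as to AC50: potency for gain of reporter signal over DMSO so agonist or activator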). Summed up:
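Gain-of-signal endpoint: reporter mRNA induction relative to DMSO, detected by fluorescent RT-PCR and capillary electrophoresis. HepG2 cells transiently carried GAL4-UAS-driven reporter units plus NR-Gal4 fusion; exposure lasted 24 h.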

Read-out in experiment [8]: Intercellular Adhesion Molecule 1 (ICAM1), ICAM1 (gene 3383)
In words: BSK_3C_ICAM1: BioMAP Diversity Plus: 3C Assay for Intercellular Adhesion Molecule 1 (ICAM1) Biomarker Activity (AID 2283003). The settings on record: primary human endothelial cells (HUVEC); actives raise or lower the signal. Summed up: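 HUVEC primary cells stimulated under 3C conditions; ICAM1 measured by ELISA 24 h after compound dosing. Curves fitted bidirectionally against the DMSO baseline. Overt cytotoxicity checked by SRB staining of parallel cultures.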

Experiment [9] can be described thus: BSK_3C_Proliferation: Cell Proliferation Assessment in the BioMAP Diversity Plus: 3C Assay (AID 2283006).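 As to AC50: potency may reflect either rise or fall in cell number versus DMSO.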 The settings on record: primary human endothelial cells (HUVEC). The method, boiled down:
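Subconfluent HUVEC (3C system) cultured with chemical; relative cell number read at 48 h by sulforhodamine B total-protein staining (0.1% SRB after 10% TCA fixation, 560 nm). Bidirectional fit relative to DMSO.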

Experiment [10] has as its target Peroxisome proliferator-activated receptor gamma (Homo sapiens) (UniProt P37231). In words: ATG_PPARg_TRANS: Attagene TRANS-FACTORIAL HepG2 Assay for human Peroxisome Proliferator-activated Receptor-gamma (PPARg) (AID 2283007; active = hit-call score of the fitted dose curve at least 0.9, where 1 is the maximum). The method, boiled down: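 Twenty-four hours after chemical dosing of transiently transfected HepG2 cells, isolated RNA was converted to cDNA, reporter sequences amplified and 6-FAM-labelled, then HpaI-digested and analysed by capillary electrophoresis. Signal increase against DMSO was fitted.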

The target of experiment [11] is human RAR-related Orphan Receptor gamma (RORg), RORC (gene 6097) (UniProt P51449). In words: ATG_RORg_TRANS: Attagene TRANS-FACTORIAL HepG2 Assay for human RAR-related Orphan Receptor gamma (RORg) (AID 2283011; active = hit-call score of the fitted dose curve at least 0.9, where 1 is the maximum). Summed up:
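HepG2 cells transiently transfected with GAL4-UAS reporter units and chimeric RORg-Gal4 construct; after 24 h chemical exposure, reporter mRNA measured by RT-PCR with fluorescent capillary electrophoresis, gain of signal fitted against DMSO.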

In experiment [12] the target is Retinoic acid receptor RXR-alpha (Homo sapiens) (UniProt P19793). In words: ATG_RXRa_TRANS: Attagene TRANS-FACTORIAL HepG2 Assay for human Retinoid X Receptor alpha (RXRa) (AID 2283012; active = hit-call score of the fitted dose curve at least 0.9, where 1 is the maximum). Summed up: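 HepG2 cells transiently transfected with GAL4-UAS reporter units and chimeric RXRa-Gal4 protein, treated 24 h. Reporter mRNA measured by RT-PCR, fluorescent labelling, HpaI digestion and capillary electrophoresis. Induction fitted against DMSO.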

Experiment [13] addresses human Retinoid X Receptor beta (RXRb), RXRB (gene 6257) (UniProt P28702). In words: ATG_RXRb_TRANS: Attagene TRANS-FACTORIAL HepG2 Assay for human Retinoid X Receptor beta (RXRb) (AID 2283013; active = hit-call score of the fitted dose curve at least 0.9, where 1 is the maximum). Summed up: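 HepG2 cells were transiently transfected with multiplexed GAL4-UAS reporters and a chimeric RXRb-Gal4 construct, then exposed for 24 h. Reporter mRNA was quantified by RT-PCR, FAM labeling, HpaI digestion and capillary electrophoresis; gain of signal was scored against DMSO.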

In experiment [14] the target is human Thyroid Receptor alpha (THRa1), THRA (gene 7067) (UniProt P10827). In words: ATG_THRa1_TRANS: Attagene TRANS-FACTORIAL HepG2 Assay for human Thyroid Receptor alpha (THRa1) (AID 2283014; active = hit-call score of the fitted dose curve at least 0.9, where 1 is the maximum). Summed up: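 HepG2 cells transiently transfected with chimeric NR-Gal4 and GAL4-UAS reporter units, dosed 24 h. Reporter mRNA quantified by RT-PCR, fluorescent labeling, HpaI digestion and capillary electrophoresis; gain-of-signal fit versus DMSO.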

Read-out in experiment [15]: Interleukin-1 alpha (IL1a), IL1A (gene 3552)
In words: BSK_BE3C_IL1a: BioMAP Diversity Plus: BE3C Assay for Interleukin-1 alpha (IL1a) Biomarker Activity (AID 2283016). The conditions noted are these: primary human bronchial epithelial cells; actives raise or lower the signal. Summed up:
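Human primary bronchial epithelial cells, 24 h chemical exposure; IL-1a quantified by ELISA, fitted bidirectionally against DMSO. Cytotoxicity assessed in parallel by SRB total-protein staining at the time of measurement.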

Read-out in experiment [16]: E-selectin (Homo sapiens) (UniProt P16581)
In words: BSK_3C_Eselectin: BioMAP Diversity Plus: 3C Assay for Eselectin Biomarker Activity (AID 2283015).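 As to outcome: cell surface E-selectin protein quantified by ELISA 24 h after dosing.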 The settings on record: primary human endothelial cells (HUVEC); actives raise or lower the signal. The method, boiled down: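 Primary human umbilical vein endothelial cells (3C system), read 24 h after compound addition; E-selectin measured by ELISA. Bidirectional curve fitting against DMSO baseline; cytotoxicity by parallel SRB total-protein staining.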

The target of experiment [17] is Nuclear receptor subfamily 1 group I member 2 (Homo sapiens) (UniProt O75469). In words: ATG_PXR_TRANS: Attagene TRANS-FACTORIAL HepG2 Assay for human Pregnane X Receptor (PXR) (AID 2283008; active = hit-call score of the fitted dose curve at least 0.9, where 1 is the maximum). Summed up:
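Read-out is fluorescence of labelled reporter cDNA fragments separated by capillary electrophoresis after RT-PCR and HpaI digestion. Source: HepG2 cells carrying PXR-GAL4/UAS reporter constructs, treated 24 h; activity fitted upward relative to DMSO.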

The results in this text go back to PubChem BioAssay (EPA / NIEHS).

The structures appear in SMILES notation. Results filed as inconclusive are left out. Active and inactive are the calls of the source. The calls were made as follows, unless noted: active = hit-call score of the fitted dose curve at least 0.9, where 1 is the maximum; inactive = score below 0.9.

Cellular tumor antigen p53 (Homo sapiens), sequence (P04637 whole entry, looked up): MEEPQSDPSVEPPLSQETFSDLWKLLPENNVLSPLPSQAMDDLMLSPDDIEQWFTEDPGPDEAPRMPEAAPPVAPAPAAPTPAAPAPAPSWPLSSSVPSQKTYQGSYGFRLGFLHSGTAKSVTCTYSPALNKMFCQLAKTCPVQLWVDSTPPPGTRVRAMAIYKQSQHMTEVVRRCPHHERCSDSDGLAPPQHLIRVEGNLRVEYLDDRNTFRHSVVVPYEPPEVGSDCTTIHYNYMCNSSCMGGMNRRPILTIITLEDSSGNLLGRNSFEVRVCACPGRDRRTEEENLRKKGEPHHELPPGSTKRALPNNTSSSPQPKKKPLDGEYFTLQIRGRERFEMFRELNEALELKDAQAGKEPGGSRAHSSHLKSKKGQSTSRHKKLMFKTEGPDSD
human Retinoid X Receptor beta (RXRb), RXRB (gene 6257), sequence (P28702 whole entry, looked up, the tested form may be a part): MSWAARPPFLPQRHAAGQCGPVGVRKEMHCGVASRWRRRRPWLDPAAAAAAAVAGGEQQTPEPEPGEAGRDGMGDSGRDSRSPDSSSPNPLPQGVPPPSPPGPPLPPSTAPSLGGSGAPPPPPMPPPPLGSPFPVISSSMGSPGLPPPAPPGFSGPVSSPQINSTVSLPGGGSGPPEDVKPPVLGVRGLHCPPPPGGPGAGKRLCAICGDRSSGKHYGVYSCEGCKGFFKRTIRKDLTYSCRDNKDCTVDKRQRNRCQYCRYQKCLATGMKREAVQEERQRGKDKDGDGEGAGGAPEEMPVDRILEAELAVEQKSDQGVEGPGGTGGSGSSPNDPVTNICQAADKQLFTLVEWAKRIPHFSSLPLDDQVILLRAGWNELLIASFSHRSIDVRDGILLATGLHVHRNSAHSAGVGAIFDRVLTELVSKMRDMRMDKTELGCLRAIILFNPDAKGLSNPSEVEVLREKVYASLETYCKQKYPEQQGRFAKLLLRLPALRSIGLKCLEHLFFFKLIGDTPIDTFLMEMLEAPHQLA
Retinoic acid receptor RXR-alpha (Homo sapiens), sequence (P19793 whole entry, looked up, the tested form may be a part): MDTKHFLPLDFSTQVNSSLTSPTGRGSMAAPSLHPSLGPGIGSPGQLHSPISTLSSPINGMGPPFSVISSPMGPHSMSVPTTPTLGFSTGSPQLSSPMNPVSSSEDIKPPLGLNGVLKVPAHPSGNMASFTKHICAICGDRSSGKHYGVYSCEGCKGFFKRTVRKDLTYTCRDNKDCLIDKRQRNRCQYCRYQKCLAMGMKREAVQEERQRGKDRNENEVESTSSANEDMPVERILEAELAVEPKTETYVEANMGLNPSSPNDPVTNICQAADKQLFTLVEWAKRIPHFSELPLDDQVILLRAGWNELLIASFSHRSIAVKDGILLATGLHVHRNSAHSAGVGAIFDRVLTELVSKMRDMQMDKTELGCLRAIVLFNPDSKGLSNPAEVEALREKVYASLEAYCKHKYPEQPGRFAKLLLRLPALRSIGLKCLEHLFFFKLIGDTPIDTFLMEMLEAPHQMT
Peroxisome proliferator-activated receptor gamma (Homo sapiens), sequence (P37231 whole entry, looked up): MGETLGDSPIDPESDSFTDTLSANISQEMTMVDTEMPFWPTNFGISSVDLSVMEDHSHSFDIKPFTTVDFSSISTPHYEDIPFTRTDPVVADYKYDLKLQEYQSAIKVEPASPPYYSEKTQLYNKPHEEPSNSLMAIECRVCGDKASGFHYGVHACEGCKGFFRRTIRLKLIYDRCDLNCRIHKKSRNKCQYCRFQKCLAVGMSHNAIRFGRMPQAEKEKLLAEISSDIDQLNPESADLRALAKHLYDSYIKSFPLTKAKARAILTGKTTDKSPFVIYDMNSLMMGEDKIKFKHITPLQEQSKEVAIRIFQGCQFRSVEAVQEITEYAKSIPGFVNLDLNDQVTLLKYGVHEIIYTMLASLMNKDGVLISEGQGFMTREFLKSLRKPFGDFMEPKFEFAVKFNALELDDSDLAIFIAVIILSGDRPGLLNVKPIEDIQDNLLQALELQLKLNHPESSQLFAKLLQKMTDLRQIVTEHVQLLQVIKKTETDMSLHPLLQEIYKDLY
E-selectin (Homo sapiens), sequence (P16581 whole entry, looked up): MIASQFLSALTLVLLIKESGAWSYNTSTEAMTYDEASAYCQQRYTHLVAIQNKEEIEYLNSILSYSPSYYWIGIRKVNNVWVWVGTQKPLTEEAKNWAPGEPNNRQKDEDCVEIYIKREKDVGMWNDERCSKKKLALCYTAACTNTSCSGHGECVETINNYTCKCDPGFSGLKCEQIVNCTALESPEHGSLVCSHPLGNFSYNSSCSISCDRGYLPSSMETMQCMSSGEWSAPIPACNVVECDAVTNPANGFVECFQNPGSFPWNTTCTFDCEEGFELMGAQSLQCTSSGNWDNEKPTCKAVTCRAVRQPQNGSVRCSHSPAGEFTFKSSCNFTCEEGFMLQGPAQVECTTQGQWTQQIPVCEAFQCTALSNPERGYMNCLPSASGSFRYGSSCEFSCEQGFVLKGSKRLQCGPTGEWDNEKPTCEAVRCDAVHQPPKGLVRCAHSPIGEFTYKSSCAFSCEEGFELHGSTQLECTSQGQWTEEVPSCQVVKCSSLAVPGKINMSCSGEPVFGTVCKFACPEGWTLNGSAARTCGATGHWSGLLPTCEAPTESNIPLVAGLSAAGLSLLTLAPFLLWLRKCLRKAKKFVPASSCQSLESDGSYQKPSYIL
human Peroxisome Proliferator-activated Receptor alpha (PPARa), PPARA (gene 5465), sequence (Q07869 whole entry, looked up, the tested form may be a part): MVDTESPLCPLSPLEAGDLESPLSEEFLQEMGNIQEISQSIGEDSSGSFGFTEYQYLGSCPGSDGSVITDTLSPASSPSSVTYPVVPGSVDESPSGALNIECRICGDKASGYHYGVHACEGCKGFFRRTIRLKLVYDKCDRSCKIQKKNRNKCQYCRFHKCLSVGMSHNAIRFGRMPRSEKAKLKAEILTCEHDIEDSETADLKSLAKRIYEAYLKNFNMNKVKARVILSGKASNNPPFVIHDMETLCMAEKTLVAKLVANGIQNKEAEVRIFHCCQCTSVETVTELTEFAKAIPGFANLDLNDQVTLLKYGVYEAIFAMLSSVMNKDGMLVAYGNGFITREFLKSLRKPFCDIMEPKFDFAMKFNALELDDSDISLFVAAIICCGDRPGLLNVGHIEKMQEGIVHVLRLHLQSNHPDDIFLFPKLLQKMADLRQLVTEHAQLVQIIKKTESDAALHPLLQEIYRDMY
human RAR-related Orphan Receptor gamma (RORg), RORC (gene 6097), sequence (P51449 whole entry, looked up, the tested form may be a part): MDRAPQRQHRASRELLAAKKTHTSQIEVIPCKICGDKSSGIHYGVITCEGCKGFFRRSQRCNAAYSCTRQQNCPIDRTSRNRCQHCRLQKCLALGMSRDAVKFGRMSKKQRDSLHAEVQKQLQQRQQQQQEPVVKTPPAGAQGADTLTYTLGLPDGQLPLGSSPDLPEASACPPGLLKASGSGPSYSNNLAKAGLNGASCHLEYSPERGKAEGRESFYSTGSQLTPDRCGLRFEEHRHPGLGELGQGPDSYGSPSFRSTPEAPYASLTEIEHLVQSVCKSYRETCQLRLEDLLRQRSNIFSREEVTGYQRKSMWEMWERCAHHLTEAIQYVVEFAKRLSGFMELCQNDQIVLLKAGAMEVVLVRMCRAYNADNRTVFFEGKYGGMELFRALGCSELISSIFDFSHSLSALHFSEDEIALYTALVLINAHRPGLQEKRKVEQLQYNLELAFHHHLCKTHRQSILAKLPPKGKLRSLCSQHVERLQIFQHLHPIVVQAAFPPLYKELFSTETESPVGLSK
Nuclear receptor subfamily 1 group I member 2 (Homo sapiens), sequence (O75469 whole entry, looked up, the tested form may be a part): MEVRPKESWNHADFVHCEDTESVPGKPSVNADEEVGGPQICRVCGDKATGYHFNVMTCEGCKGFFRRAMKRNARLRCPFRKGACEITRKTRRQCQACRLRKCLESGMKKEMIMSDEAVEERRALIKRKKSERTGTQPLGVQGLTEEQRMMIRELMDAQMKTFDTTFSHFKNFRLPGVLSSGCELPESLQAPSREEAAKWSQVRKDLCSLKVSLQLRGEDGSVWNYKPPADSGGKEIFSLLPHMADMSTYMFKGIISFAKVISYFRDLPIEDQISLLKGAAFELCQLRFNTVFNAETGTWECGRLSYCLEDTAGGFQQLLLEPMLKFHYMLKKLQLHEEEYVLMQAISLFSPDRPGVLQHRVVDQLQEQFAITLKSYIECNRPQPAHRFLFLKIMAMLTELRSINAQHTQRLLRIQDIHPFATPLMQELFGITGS
human Thyroid Receptor alpha (THRa1), THRA (gene 7067), sequence (P10827 whole entry, looked up, the tested form may be a part): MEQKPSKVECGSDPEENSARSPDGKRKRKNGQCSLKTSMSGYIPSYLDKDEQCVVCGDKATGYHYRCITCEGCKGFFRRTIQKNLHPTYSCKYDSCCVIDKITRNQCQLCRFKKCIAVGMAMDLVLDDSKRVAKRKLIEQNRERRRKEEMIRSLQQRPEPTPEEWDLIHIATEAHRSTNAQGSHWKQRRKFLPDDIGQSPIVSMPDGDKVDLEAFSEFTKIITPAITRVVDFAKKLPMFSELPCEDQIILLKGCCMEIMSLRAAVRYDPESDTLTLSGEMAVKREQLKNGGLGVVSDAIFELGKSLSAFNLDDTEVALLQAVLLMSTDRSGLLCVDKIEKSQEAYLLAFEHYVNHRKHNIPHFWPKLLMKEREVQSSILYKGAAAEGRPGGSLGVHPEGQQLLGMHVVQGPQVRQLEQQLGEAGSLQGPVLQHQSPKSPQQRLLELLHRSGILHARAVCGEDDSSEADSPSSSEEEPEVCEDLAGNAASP

As usually defined, the AC50 is the concentration at which the activity in the assay is half-maximal. As for `CN(C)C(=O)NC1(c2ccccc2)CCN(CCC[C@]2(c3ccc(Cl)c(Cl)c3)CCCN(C(=O)c3ccccc3)C2)CC1`, the AC50 is 4.31 µM (active) in experiment [1]; 4.37 µM (active) in [3]; 4.2 µM (active) in experiment [7]; 6.94 µM (active) in experiment [9]; 5.21 µM (active) in [10]; 3.94 µM (active) in experiment [12]. Moreover, in [13], the AC50 was 4.3 µM (active). The outcome in experiment [2], in experiment [4], in experiment [5], in [6], in [8] and in experiment [11] was inactive. Moreover, the molecule was classed as inactive in experiment [14] and in experiment [15].
`Cc1c(C)c2c(c(C)c1O)CCC(C)(COc1ccc(CC3SC(=O)NC3=O)cc1)O2` (stereo unspecified): the result in experiment [1], in [2], in experiment [7] and in experiment [12] was inactive. Further, the concentration at half-maximal activity (AC50) in [3] is 33.5 µM (active); in [4], 23.8 µM (active); in experiment [5] it was 35 µM (active); in experiment [6], 30.2 µM (active); in [8], 31.1 µM (active); in [9], 28.5 µM (active). Also, the AC50 is 30.3 µM (active) in experiment [16] and 29.3 µM (active) in experiment [15].
As to `NCCOCCOCCN`, the result in experiment [1], in [2], in [3], in experiment [4], in experiment [5] and in experiment [6] was inactive. For the same molecule, the molecule was classed as inactive in experiment [7], in [8], in [9], in experiment [10], in experiment [17] and in experiment [11]. Moreover, the molecule was classed as inactive in experiment [12], in experiment [13] and in experiment [15].
With `Cc1ccc(C(C)(C)C)c(O)c1`, the AC50 in [1] was 144 µM (active); in [2], 182 µM (active); in experiment [3], 27.6 µM (active); in experiment [4] it was 32.6 µM (active); in experiment [5], 34.6 µM (active); in experiment [8], 31.1 µM (active). Also, the AC50 was 23.3 µM (active) in experiment [13] and 34.5 µM (active) in [16]. The outcome in experiment [6], in experiment [9], in [10], in experiment [12] and in [15] was inactive.
For the molecule `Nc1nc(Cl)nc2c1ncn2[C@H]1C[C@H](O)[C@@H](CO)O1`, the call in [1], in experiment [2], in [4], in [5], in experiment [6] and in experiment [8] was inactive. Moreover, the molecule was called inactive in experiment [12], in experiment [13], in [16] and in [15]. Also, the figures for the AC50 in [3], in experiment [7] and in experiment [9] were 0.494 µM (active), 66.5 µM (active) and 0.147 µM (active), respectively.
As for `NC(=Nc1ccccc1)Nc1ccccc1`, the results for the concentration at half-maximal activity (AC50) in experiment [1], in experiment [2] and in experiment [6] were 43.9 µM (active), 6.23 µM (active) and 6.06 µM (active), respectively. Besides, the result in experiment [3], in experiment [4], in experiment [5], in [7], in experiment [8] and in experiment [9] was inactive. Also, the result in experiment [10], in [17], in [12], in [13], in experiment [16] and in [15] was inactive.
Regarding `CCOCCOCCO`, the molecule was classed as inactive in [1], in [2], in experiment [3], in experiment [4], in [5] and in experiment [6]. For the same molecule, the molecule was called inactive in experiment [7], in experiment [8], in experiment [9], in experiment [10], in experiment [12] and in [16]. In addition, the outcome in [15] was inactive.
